Laboratory results: PubChem BioAssay AID2685 (National Center for Advancing Translational Sciences (NCATS), 2010)
Screen size: about 320,000 compounds; about 2,100 (0.66%) were called active. Inconclusive results (about 53%) are left out. Calls come from the whole dose curve; as a rule, active = well fitted inhibition curve with a large enough effect in the signal ratio, with a control signal flat (not every such curve was filed as active); inconclusive = small, poorly fitted or top-dose-only effect, or effect the other way, or a change in a side signal; inactive = flat fitted curve, though single readings scatter; the % refers to the signal ratio. This excerpt belongs to a sample that is enriched for actives.

assay: qHTS Assay for Lipid Storage Modulators in Drosophila S3 Cells; settings: BODIPY lipid droplet fluorescence, 18-24 h, cells fed with added oleic acid; cell number change: measured here: cell count max response; series mostly up to 46.1 µM;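 for cell number change: cells counted by Cell Tracker Red CMTPX staining in the red channel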
Outline: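 Laser-scanning cytometry quantifies lipid droplet accumulation (500–530 nm total intensity; droplet/cell object ratio) in oleic acid-fed (400 uM added) Drosophila S3 cells treated with a concentration series. 20 uM Triacsin C defined 100% inhibition.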
Potency is the fitted concentration of half-maximal effect.

Row | Structure (SMILES) | Potency | cell number change [%]
1 | CN(Cc1ccccc1)S(=O)(=O)c1ccc(OCC(=O)Nc2cccc([N+](=O)[O-])c2)cc1 | inactive | 18.8
2 | Cc1ccccc1CN1C[C@@H]2C[C@@H](c3cnc(N4CCOCC4)s3)N3CCC[C@@]23C1=O | inactive | 3.26
3 | CN(Cc1ccco1)c1ncnc2ccc(-c3ccc4c(c3)OCCO4)cc12 | inactive | 
4 | CC(C)NC(=O)c1cc2c(C(F)(F)F)nn(C)c2s1 | inactive | -21.4
5 | Cc1cccc(NS(=O)(=O)c2ccc(C(=O)N3CCC3)cc2)c1C | inactive | 19.3
6 | CN1CCN(C(c2ccc(Br)cc2)c2cc(Cl)c3cccnc3c2O)CC1 (stereo not drawn) | 20.6 µM (active) | 5.13
7 | COc1ccc(CNC2c3ccccc3-c3ccccc32)cc1OC | 3.66 µM (active) | 14.9
8 | CSc1ccccc1NC(=O)CN(c1cccc(C)c1)S(C)(=O)=O | inactive | -13.7
9 | CCN(CC)CCCNC(=O)C1CCCN(c2nnc(N3CCCC3=O)s2)C1 (stereo not drawn) | 25.9 µM (active) | -17
10 | COc1ccc(NC2CCCN(C(=O)CCN3CCCC3=O)C2)cc1 (stereo not drawn) | inactive | 24.3
11 | N=c1c(C(=O)NCc2ccco2)cc2c(=O)n3ccccc3nc2n1Cc1ccccc1 | inactive | -4.14
12 | CC(=O)Nc1ccc(S(=O)(=O)NCCc2ccccc2)cc1 | inactive | -18.3
13 | COC(=O)Cn1nc(-c2ccc(C)cc2)c2ccccc2c1=O | inactive | 9.56
14 | O=C(c1ccccc1)N1CCCc2ccccc21 | inactive | 0.741
15 | CC(C)(C)c1ccc(-n2ncc3c2CCCC3NC(=O)CCn2cncn2)cc1 (stereo not drawn) | 3.66 µM (active) | -29.9
16 | Cc1ccc(SC(C)C(=O)Nc2ncn[nH]2)cc1 (stereo not drawn) | inactive | 
17 | NC(=O)Cn1cc(C(=O)C(=O)N2CCOCC2)c2ccccc21 | inactive | -8.62
18 | COc1ccc(Cc2noc(CN3CCN(Cc4csc(C)n4)CC3)n2)cc1OC | inactive | 3.13
19 | O=C1Nc2ccc(S(=O)(=O)N3CCCC3C(=O)O)c3cccc1c23 (stereo not drawn) | inactive | 2.18
20 | CN(C)c1ccc(C=NCCC2(O)CCOC(C)(C)C2)cc1 (stereo not drawn) | inactive | 2.42
21 | Cc1ccc(S(=O)(=O)N2CCN(C(=O)CN3CCc4ccccc4C3)CC2)cc1 | inactive | 21.3
22 | COCC(=O)N1CCC(Oc2ccc(C(=O)NCc3cc(C)n(C)n3)cc2)CC1 | 16.4 µM (active) | -3.12
23 | O=C(/C=C/c1ccc(F)cc1)NCc1cccs1 | inactive | 12.4
24 | CCC(C)[C@H](NC(=O)NCc1ccc(Cl)cc1)C(=O)O (stereo partly drawn) | inactive | 4.5
25 | O=C(O)c1cccc(NC(=O)C2CC(=O)N(Cc3ccccc3)C2)c1 (stereo not drawn) | 4.61 µM (active) | -0.647

Row | Structure (SMILES) | Potency | cell number change [%]
26 | Clc1ccc(N2CCN(c3cnc4ccccc4n3)CC2)cc1 | inactive | -5.19
27 | C=CCSc1nnc(CC(OC)OC)n1-c1ccccc1 | inactive | 
28 | COc1ccc(OC)c(NC(=O)COC(=O)c2c(C)noc2C)c1 | 4.61 µM (active) | -7.27
29 | COc1cc(/C=C/C(=O)NC(C)(C)C)ccc1OCc1ccccc1 | 29.1 µM (active) | -27.6
30 | COc1ccc(NC2CC(=O)N(c3cccc(C)c3)C2=O)cc1 (stereo not drawn) | inactive | -0.809
31 | CCCCn1c(-c2cccc(C)c2)nc2cc3[nH]c(=O)c(C(C)C)nc3cc21 | inactive | -25.6
32 | O=C(CN1CCN(Cc2ccccc2Cl)CC1)N/N=C/c1cccs1 | inactive | 19.5
33 | O=C(Oc1ccccc1)c1c(Cl)cccc1P(=O)(O)O | 3.66 µM (active) | 3.12
34 | CCCC(C(=O)NCCC(C)C)N(Cc1ccccc1)C(=O)c1snc(C(N)=O)c1N (stereo not drawn) | 3.66 µM (active) | -3.86
35 | CC(C)C(C(=O)Nc1ccc2c(c1)OCO2)N1C(=O)c2ccccc2C1=O (stereo not drawn) | inactive | -19.4
36 | CN(C)S(=O)(=O)c1ccc2c(c1)Cc1cc(S(=O)(=O)N(C)C)ccc1-2 | inactive | 7.91
37 | Cc1ccc(S(=O)(=O)N2CCN(CC(=O)Nc3ccccc3C(=O)NC3CC3)CC2)cc1 | inactive | -13.8
38 | Cc1[nH]c2ccccc2c1C(=O)C(=O)N1CCN(c2ccccc2)CC1 | inactive | 8.19
39 | O=C(Cn1c2ccccc2c2nc3n(c(=O)c21)CCS3)N1CCCC1 | inactive | -22.8
40 | Cc1ccccc1OCc1ccc(C(=O)N2CC(C)OC(C)C2)o1 (stereo not drawn) | 32.6 µM (active) | 14.8
41 | c1ccc(CCCNCC2COc3ccccc3O2)cc1 (stereo not drawn) | inactive | 19.8
42 | CNC(=O)c1ncoc1-c1ccc(Cl)cc1 | inactive | 12.8
43 | Cc1cccc(C(=O)N/N=C/c2ccncc2)c1 | inactive | -0.828
44 | Nc1nonc1-n1nnc(C(=O)N/N=C/c2cccc(Cl)c2Cl)c1CN1CCCC1 | inactive | 16.7
45 | COc1ccc(NC(=S)N(CCc2nc3cc(C)c(C)cc3[nH]2)Cc2cccnc2)cc1 | inactive | 
46 | C=CCNC(=O)c1onc(CSc2nc3ccccc3[nH]2)c1C(=O)NCC=C | inactive | -6.29
47 | O=S(=O)(Nc1ccc2cn[nH]c2c1)c1ccc(Cl)cc1 | inactive | 
48 | CCCCCCC(=O)Nc1nc(C)c(-c2csc(Nc3ccc(Cl)cc3)n2)s1 | inactive | 
49 | Cc1c(C)n(Cc2ccccc2)c2ncnc(NCCCO)c12 | inactive | 13.8
50 | CCc1ccc2[nH]c(=O)c(CN(CCN(CC)CC)C(=O)Nc3ccccc3OC)cc2c1 | inactive | 22.1

Row | Structure (SMILES) | Potency | cell number change [%]
51 | Cc1cc2n(n1)SC(Nc1cc(Cl)ccc1Cl)N2 (stereo not drawn) | inactive | -3.68
52 | COc1ccc(CCNC(=O)c2cc(-c3ccccc3O)n[nH]2)cc1OC | inactive | 4.36
53 | Cc1ccc(OCc2nnc(NC(=O)OCC(C)C)s2)cc1 | 18.4 µM (active) | 0.0966
54 | CNc1ccc(Oc2c(F)c(F)nc(F)c2F)cc1 | inactive | -27.7
55 | COc1ccc(Nc2c3c(nc4ccc(C)cc24)CCC3)cc1 | 20.6 µM (active) | 0.901
56 | O=C(O)c1cccc2c1C(=O)c1ccc(-c3ccc(F)cc3F)cc1S2(=O)=O | inactive | 1.93
57 | CCC(C)NC(=O)NCc1ccccc1F (stereo not drawn) | inactive | 2.87
58 | COc1cccc(NC(=O)COc2ccc3c(c2)CCC3)c1 | inactive | 
59 | O=C(CCC(=O)c1ccc(F)cc1)Nc1cccc(C(F)(F)F)c1 | inactive | -4.38
60 | COc1ccc([N+](=O)[O-])cc1NC(=O)CSc1nc(C)c(C)c(C)n1 | inactive | 1.59
61 | CN(Cc1c(C(=O)N/N=C/c2ccc(O)cc2)nnn1-c1nonc1N)c1ccccc1 | inactive | -9.24
62 | Cc1ccc(S(=O)(=O)N2CCC(C(=O)OCC(=O)N3CCc4ccccc43)CC2)cc1 | 7.31 µM (active) | -18.3
63 | Cc1ccc(C(=O)N[C@H](C(=O)OCc2nnc(-c3ccccc3)o2)C(C)C)cc1 | inactive | -21.1
64 | Cc1nnc(NC(=O)c2ccccc2C(=O)O)s1 | inactive | 10.9
65 | Cc1[nH]c(C)c(S(=O)(=O)NCCc2ccccc2)c1C(=O)N1CCCCC1 | 11.6 µM (active) | -13.9
66 | COc1ccc(-n2c(=S)[nH]c3cc(C(=O)Nc4ccc(OC)c(OC)c4)ccc3c2=O)cc1 | inactive | 1.06
67 | N#CC(c1ccc(F)cc1)c1ccc(C(=O)c2ccccc2)cc1 (stereo not drawn) | inactive | -0.0722
68 | COc1cccc(C2=NOC(C(=O)N3CCN(Cc4ccccc4)CC3)C2)c1OC (stereo not drawn) | inactive | -0.697
69 | C[N+]1(C)CC2([N+](=O)[O-])CC=C(Oc3ccccc3)C([N+](=O)[O-])(C2)C1 (stereo not drawn) | inactive | -16.8
70 | COCc1cc(C)nc(SCC(=O)Nc2ccc(N3CCOCC3)cc2)c1C#N | inactive | 5.82
71 | CC(=O)C1=C(O)C(=O)N(CCc2c[nH]c3ccccc23)C1c1cccc(O)c1 (stereo not drawn) | 20.6 µM (active) | -19.8
72 | CCc1n[nH]c(=S)n1/N=C/c1ccc(N(CC)CC)cc1 | inactive | -4.64
73 | Cc1nc2cc(Nc3nnc(-c4ccccc4)c4ccccc34)ccc2n1C | 11.6 µM (active) | -29.7
74 | O=C(C1CC(=O)N(c2ccccc2)C1)N1CCN(C2=NS(=O)(=O)c3ccccc32)CC1 (stereo not drawn) | inactive | 
75 | CC(=O)NN1C(=O)c2ccccc2NC1c1cccc([N+](=O)[O-])c1 (stereo not drawn) | inactive | -1.27

Row | Structure (SMILES) | Potency | cell number change [%]
76 | CCCOc1ccc(C2NC(=O)CCC2[N+](=O)[O-])cc1 (stereo not drawn) | inactive | -7.92
77 | COc1ccccc1CNC(=O)C(c1ccccc1)c1ccccc1 | inactive | 13.6
78 | O=C(CN(Cc1ccccc1)C(=O)CCC(=O)Nc1ccccn1)NCc1ccc(F)cc1 | inactive | 7.92
79 | Fc1ccc(-c2ccc(/C=N\n3cnnc3)o2)cc1Cl | inactive | 
80 | O=C(CCNS(=O)(=O)c1ccccc1F)N1CCN(C(c2ccccc2)c2ccccc2)CC1 | 23.1 µM (active) | 
81 | COc1ccc(NC(=O)CN2CCC(C(=O)c3ccc(F)cc3)CC2)c(OC)c1 | inactive | -0.87
82 | N#Cc1c(-c2ccc3c(c2)OCO3)cc[nH]c1=O | inactive | 17.2
83 | CC(Oc1ccccc1)c1nnc(N)s1 (stereo not drawn) | inactive | 14.9
84 | Cc1ccc(N=Nc2ccc(O)c3ncccc23)cc1 | inactive | -11.6
85 | O=C(CCN1C(=O)/C(=C\c2ccc(F)cc2)SC1=S)Nc1ccccc1 | inactive | 
86 | Cc1cc(C)cc(C(=O)Oc2cc(C)[nH]c(=O)c2[N+](=O)[O-])c1 | inactive | -7.31
87 | COc1ccc(CC(=O)N(C)Cc2ccc(Cl)cc2)cc1S(=O)(=O)N1CCOCC1 | inactive | 
88 | CC(=O)c1ccc(N2CCN(C(=O)Nc3ccc(F)cc3F)CC2)cc1 | inactive | 18.2
89 | O=C(/C=C/c1cccc([N+](=O)[O-])c1)N1CCN(C(=O)c2ccco2)CC1 | inactive | 23.6
90 | Cc1nc2nc[nH]n2c(=O)c1CCOC(=O)c1ccccc1F | inactive | -14.3
91 | Cc1ccc(S(=O)(=O)N2CCCCC2)cc1NC(=O)COC(=O)Cc1c(F)cccc1Cl | inactive | 10
92 | CCN(CCCNC(=O)C1CCN(S(=O)(=O)c2cnc[nH]2)CC1)c1ccccc1 | inactive | 
93 | O=C(CCCCCn1c(=O)[nH]c2ccsc2c1=O)N1CCCCC1 | inactive | -7.73
94 | Cc1ccc(NC(=O)CC(C)CC2=NS(=O)(=O)c3ccccc3N2)cc1 (stereo not drawn) | inactive | 4.79
95 | CCC(C)N1CCNCC1 (stereo not drawn) | inactive | 2.58
96 | CN(c1ccccc1)c1ccc(/C=C(\C#N)c2nnc3n2CCCCC3)cc1[N+](=O)[O-] | inactive | 0.8
97 | O=C(COC(=O)c1ccc(S(=O)(=O)N2CCOCC2)cc1)NCc1cccs1 | inactive | -3.56
98 | COc1ccc(S(=O)(=O)N(C)CC(=O)Nc2ccc3c(c2)OCO3)cc1 | inactive | -1.44
